A short description of experiment [1]: qHTS assay to identify small molecule agonists of the RXR signaling pathway - cell viability counter screen (AID 1159529). Also: nearly all actives have a fitted effect of over 50% in size. Also: potency is read from the fitted curve at half-maximal effect. In short, it runs like this:
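Steps: seed RXR-alpha-UAS-bla HEK 293T cells in assay medium containing 2% charcoal-stripped FBS; incubate 5 hr; add compounds in DMSO; incubate 16 hr at 37 C; after the bla read, add CellTiter-Glo and read luminescence at 30 min.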

For experiment [2], the target named is Nuclear receptor subfamily 1 group I member 3 (Homo sapiens) (UniProt Q14994). Kind of experiment: qHTS assay to identify small molecule agonists of the constitutive androstane receptor (CAR) signaling pathway (AID 1224839). Also: nearly all actives have a fitted effect of over 15% in size. Also: potency is read from the fitted curve at half-maximal effect. Put shortly:
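Cells were plated and incubated 4 hrs, then dosed with compounds at 15 concentrations. PK11195 was added to 0.75 uM final. After 24 hrs at 37 C, luciferase luminescence was measured.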

The nature of experiment [3]: qHTS assay to identify small molecule agonists of the hypoxia (HIF-1) signaling pathway - cell viability counter screen (AID 1224844; calls by dose curve; also: nearly all actives have a fitted effect of over 50% in size). Put shortly:
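HRE-bla ME-180 cells, 2,000/well in 0.5% dialyzed FBS medium, treated 17 h at 37C with compounds. Viability read in the same wells as the bla reporter, by CellTiter-Glo luminescence after 30 min at room temperature.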

The nature of experiment [4]: qHTS RealTime-Glo MT Cell Viability Assay in HEK293 cells - 16 hour (AID 1224872). Also: nearly all actives have a fitted effect of over 50% in size. Also: potency is read from the fitted curve at half-maximal effect. In short, it runs like this: (§1)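 Quantitative high-throughput screen of the Tox21 10K library in HEK293: cells and RealTime-Glo reagents plated together, compound added at 5 h, luminescence monitored through 40 h at 37 C.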
The nature of experiment [5]: qHTS RealTime-Glo MT Cell Viability Assay in HepG2 cells - 8 hour (AID 1224873). Also: nearly all actives have a fitted effect of over 55% in size. In short, it runs like this: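 HepG2 cells (600/well) mixed with RealTime-Glo MT reagent, settled 5 h at 37 C/5% CO2 before compound addition. Nonlytic NanoLuc luminescence from viable-cell prosubstrate reduction read repeatedly during 40 h treatment at 37 C.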
A short description of experiment [6]: A CellTox Green Cytotoxicity Assay to monitor cytotoxicity in HEK293 cells - 24 hour (AID 1224875). Also: nearly all actives have a fitted effect of over 45% in size. Also: potency is read from the fitted curve at half-maximal effect. Put shortly: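 HEK293 cells, 600/well, were preincubated 5 hours and then exposed to compounds at 37 C for up to 40 hours. A cell-impermeant cyanine dye staining dead-cell DNA was read by fluorescence at 0, 8, 16, 24, 32 and 40 h time points.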
Experiment [7] is described as follows: qHTS RealTime-Glo MT Cell Viability Assay in HEK293 cells - 24 hour (AID 1224886). Also: nearly all actives have a fitted effect of over 50% in size. Also: potency is read from the fitted curve at half-maximal effect. In short, it runs like this:
as §1

The nature of experiment [8]: qHTS assay to identify small molecule agonists of the androgen receptor (AR) signaling pathway in the presence of an antagonist - cell viability counter screen (AID 1259379).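 Also: MDA-kb2 human breast cancer cells carrying an MMTV luciferase reporter; series mostly up to about 92 µM; nearly all actives have a fitted effect of over 25% in size.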 Put shortly: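 MDA-kb2 cells (MMTV-luciferase, AR/GR), 3,000/well, 5 h attachment, then 3.0 µM nilutamide (final) and compounds at 15 concentrations. Viability by CellTiter-Fluor fluorescence after 16 h at 37 °C, 0% CO2, in the reporter wells.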

The nature of experiment [9]: qHTS assay to identify small molecule agonists of the estrogen receptor beta (ER-beta) signaling pathway - cell viability counter screen (AID 1259380). Also: nearly all actives have a fitted effect of over 30% in size. Also: potency is read from the fitted curve at half-maximal effect. Put shortly: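 ER-beta-UAS-bla HEK293T cells in medium with 2% charcoal-stripped FBS, pre-incubated 6 hr, then treated 16 hr at 37C. Cytotoxicity read in the same wells by CellTiter-Glo luminescence after 30 min at room temperature.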

Experiment [10] concerns the target Thyrotropin-releasing hormone receptor (Homo sapiens) (UniProt P34981). Kind of experiment: qHTS assay to identify small molecule agonists of the thyrotropin-releasing hormone receptor (TRHR) signaling pathway (AID 1346891; calls by dose curve;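 also: HEK293 cells expressing TRHR with calcium dye readout; series mostly up to about 58 µM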). In short, it runs like this: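 Cells: TRHR-Hek293, seeded and incubated 18 h. Dye loading: 2 h at 37 °C. Compound added from DMSO stock by pin tool. Read-out: kinetic calcium fluorescence over 3 min.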

Experiment [11] in a line: Human pregnane X receptor (PXR) small molecule agonists, qHTS cell viability counter screen (AID 1346977). Also: nearly all actives have a fitted effect of over 50% in size. Also: potency is read from the fitted curve at half-maximal effect. In short, it runs like this: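 Cytotoxicity counter screen run in the same wells as the PXR luciferase assay, using PXR-Luc HepG2 cells in charcoal-stripped serum medium. Viability: CellTiter-Fluor fluorescence after 24hr compound treatment.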
The nature of experiment [12]: Caspase-3/7 induction in HepG2 cells by small molecules, qHTS cell viability counter screen (AID 1346981). Also: nearly all actives have a fitted effect of over 30% in size. Also: potency is read from the fitted curve at half-maximal effect. Put shortly:
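Wild-type HepG2 cells, 2,000/well, settled 5 hr at 37 C, 5% CO2 before compound addition. Viability read by CellTiter-Fluor fluorescence, reagent added after 16 hr compound exposure, then 1 hr at 37C, in the same wells as the caspase read.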

For experiment [13], the target named is Cytochrome P450 2D6 (Homo sapiens) (UniProt P10635). Kind of experiment: Cytochrome P450 Family 2 Subfamily D Member 6 (CYP2D6) small molecule antagonists: luciferase reporter qHTS assay (AID 1671196). Also: nearly all actives have a fitted effect of over 50% in size. Also: potency is read from the fitted curve at half-maximal effect. Put shortly: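 Cell-free P450-Glo system: CYP2D6 with proluciferin substrate was pre-incubated with compound for 10 min, then reacted with NADPH regeneration for 1 h at room temperature. Luciferin product was detected after 20 min, and data were reported as relative luminescence units.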
Chain of Cytochrome P450 2D6 (Homo sapiens) (P10635 whole entry, looked up): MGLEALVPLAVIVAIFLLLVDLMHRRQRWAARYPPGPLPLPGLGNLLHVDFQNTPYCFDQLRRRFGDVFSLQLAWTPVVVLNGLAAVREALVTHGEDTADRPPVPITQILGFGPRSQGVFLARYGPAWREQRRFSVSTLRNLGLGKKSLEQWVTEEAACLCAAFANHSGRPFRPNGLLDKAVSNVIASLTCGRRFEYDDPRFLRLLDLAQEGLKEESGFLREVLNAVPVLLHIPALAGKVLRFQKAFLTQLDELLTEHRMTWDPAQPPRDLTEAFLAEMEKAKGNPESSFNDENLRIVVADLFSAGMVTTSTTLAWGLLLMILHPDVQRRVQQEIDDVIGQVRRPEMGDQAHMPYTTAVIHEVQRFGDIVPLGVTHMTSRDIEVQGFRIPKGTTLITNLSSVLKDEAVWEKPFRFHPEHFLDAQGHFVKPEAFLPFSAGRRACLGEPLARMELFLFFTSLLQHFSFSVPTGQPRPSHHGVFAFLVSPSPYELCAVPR

Experiment [14] concerns the target Cytochrome P450 3A4 (Homo sapiens) (UniProt P08684). Kind of experiment: Cytochrome P450 Family 3 Subfamily A Member 4 (CYP3A4) small molecule antagonists: luciferase reporter qHTS assay (AID 1671201). Also: nearly all actives have a fitted effect of over 50% in size. Also: potency is read from the fitted curve at half-maximal effect. Put shortly: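 qHTS, 1536-well. CYP3A4 + proluciferin substrate, cpd 10 min RT → NADPH regen 1 h RT → detection reagent 20 min → luminescence (RLU). Ketoconazole positive control.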

Experiment [15] is described as follows: qHTS assay to test for compound auto fluorescence at 535 nm (green) in HepG2 cells (AID 720675).
Experiment [16] is described as follows: qHTS assay to test for compound auto fluorescence at 535 nm (green) in HEK293 cells (AID 720680).
A short description of experiment [17]: qHTS assay to test for compound auto fluorescence at 535 nm (green) in HEK293 cell free culture (AID 720682). In short, it runs like this:
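No cells present: wells hold DMEM supplemented with 10% FBS, into which compound or vehicle is pinned. Green emission is then recorded (485 nm excitation, 535 nm emission) and scaled to fluorescein.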

Experiment [18] can be described thus: qHTS assay to test for compound auto fluorescence at 590 nm (red) in HEK293 cell free culture (AID 720683). In short, it runs like this:
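Cell-free wells of DMEM with 10% FBS received compound, and intrinsic fluorescence was read at excitation/emission 540/590 nm. Values expressed as equivalence to Rose Bengal sodium.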

Experiment [19] can be described thus: qHTS assay to test for compound auto fluorescence at 590 nm (red) in HepG2 cell free culture (AID 720684). Put shortly: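 Compound was pinned into wells holding MEM with 10% FBS and no cells, and red fluorescence was read at Ex/Em 540/590 nm. Signal is expressed as auto fluorescence equivalency relative to Rose Bengal sodium.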
A short description of experiment [20]: qHTS assay to test for compound auto fluorescence at 460 nm (blue) in HepG2 cell free culture (AID 720685). Put shortly: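 Compound (23 nL) or DMSO pinned into cell-free MEM with 10% FBS; blue fluorescence read at 405/460 nm excitation/emission, expressed as auto-fluorescence equivalency to triamterene.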

SMILES strings stand for the structures. Values joined by “and” are separate entries in the source; they are usually repeats but may differ in a detail not shown here. Identical values can stand only once. Results filed as inconclusive are left out. Active and inactive are the calls of the source. Unless noted, calls follow the shape of the dose curve; as a rule, active = well fitted curve in the direction sought with a large enough effect in the repeat runs; inconclusive = weak or mixed curves; inactive = no such curve, though single readings can be large; an effect the other way counts as inactive or inconclusive.

Chain of Nuclear receptor subfamily 1 group I member 3 (Homo sapiens) (Q14994 whole entry, looked up): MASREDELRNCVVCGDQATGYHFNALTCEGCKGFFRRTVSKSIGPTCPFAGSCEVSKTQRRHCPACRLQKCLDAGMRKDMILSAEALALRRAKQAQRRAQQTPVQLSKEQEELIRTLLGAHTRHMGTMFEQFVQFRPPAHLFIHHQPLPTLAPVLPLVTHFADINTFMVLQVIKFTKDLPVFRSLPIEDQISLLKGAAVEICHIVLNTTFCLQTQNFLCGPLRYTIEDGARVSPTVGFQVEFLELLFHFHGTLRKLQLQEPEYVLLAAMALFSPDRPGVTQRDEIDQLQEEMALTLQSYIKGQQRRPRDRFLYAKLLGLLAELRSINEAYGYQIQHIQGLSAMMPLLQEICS
Chain of Cytochrome P450 3A4 (Homo sapiens) (P08684 whole entry, looked up): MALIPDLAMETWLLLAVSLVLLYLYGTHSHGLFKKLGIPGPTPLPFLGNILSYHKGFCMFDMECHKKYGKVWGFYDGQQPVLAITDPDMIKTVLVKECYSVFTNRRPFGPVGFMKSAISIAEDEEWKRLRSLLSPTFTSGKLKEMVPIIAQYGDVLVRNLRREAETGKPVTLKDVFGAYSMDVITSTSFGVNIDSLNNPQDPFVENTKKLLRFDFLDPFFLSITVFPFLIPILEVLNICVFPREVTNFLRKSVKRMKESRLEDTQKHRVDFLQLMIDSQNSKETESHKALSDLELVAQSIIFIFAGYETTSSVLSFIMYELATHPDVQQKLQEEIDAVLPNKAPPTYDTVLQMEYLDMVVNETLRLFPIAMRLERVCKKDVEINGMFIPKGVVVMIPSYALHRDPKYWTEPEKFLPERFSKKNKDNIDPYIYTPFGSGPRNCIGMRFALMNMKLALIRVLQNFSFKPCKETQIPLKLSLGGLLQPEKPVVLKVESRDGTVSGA
Chain of Thyrotropin-releasing hormone receptor (Homo sapiens) (P34981 whole entry, looked up): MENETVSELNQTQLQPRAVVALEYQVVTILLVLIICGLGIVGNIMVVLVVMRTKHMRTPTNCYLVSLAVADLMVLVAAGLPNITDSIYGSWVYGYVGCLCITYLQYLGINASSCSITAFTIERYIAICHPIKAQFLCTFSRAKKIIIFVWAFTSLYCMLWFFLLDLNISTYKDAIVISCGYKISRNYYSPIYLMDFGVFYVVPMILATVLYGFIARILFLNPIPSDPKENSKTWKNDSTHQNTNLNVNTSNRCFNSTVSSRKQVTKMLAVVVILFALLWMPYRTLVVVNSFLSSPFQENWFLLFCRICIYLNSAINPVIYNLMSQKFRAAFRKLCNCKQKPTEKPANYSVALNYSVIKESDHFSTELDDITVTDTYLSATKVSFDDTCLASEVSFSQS

Take `CCN(CC)C(=O)Cl`: the Potency result in [1], in [2], in [3], in [4], in experiment [5] and in experiment [6] was “inactive” in each case. In addition, the Potency result in experiment [7], in experiment [8], in experiment [9], in experiment [11], in [12] and in [13] was “inactive” throughout. Further, in experiment [14], the Potency entry is “inactive”. The compound was classed as inactive in [10].

For `OC(Cc1ccccc1Cl)(Cn1[nH]cnc1=S)C1(Cl)CC1` (configuration not stated), the Potency entry in [2], in experiment [3], in experiment [5], in experiment [6], in experiment [11] and in experiment [12] was “inactive” in each case. Further, the call in [10] was inactive. Also, in experiment [14], the Potency was 5.64 µM (active).

Regarding `Cc1cc(C(C)(C)c2ccc(O)c(C)c2)ccc1O`, the Potency result in experiment [15], in experiment [16], in experiment [17], in experiment [20], in experiment [3] and in experiment [5] was “inactive” in each case. In addition, the compound was classed as inactive in experiment [18], in experiment [19] and in experiment [10]. Moreover, the Potency in experiment [2] was 29.2 µM (active); in experiment [4] it was 20.8 µM (active); in experiment [7], 20.8 µM (active); in experiment [9], 29.2 µM (active); in experiment [11], 20.7 µM (active); in experiment [12], 46.2 µM (active). In addition, the figures for the Potency in [13] and in [14] were 30.2 µM (active) and 1.91 µM (active), respectively.

Take `ClC1=C(Cl)[C@]2(Cl)[C@@H]3[C@@H](Cl)[C@H]4O[C@H]4[C@@H]3C1(Cl)C2(Cl)Cl`: the Potency result in [15], in experiment [16], in [17], in [20], in experiment [3] and in [8] was “inactive” each time. The Potency result in experiment [12] and in [13] was “inactive” throughout. Besides, the compound was called inactive in [18] and in experiment [19]. The Potency in [1] was 49 µM (active); in experiment [4], 54.9 µM (active); in experiment [6], 54.9 µM (active).

As to `c1ccc2c(c1)Sc1ccccc1N2CC1CN2CCC1CC2` (configuration not stated), the Potency entry in experiment [15], in experiment [16], in [17], in experiment [20] and in [2] was “inactive” in each case. The compound was classed as inactive in experiment [18] and in experiment [19]. Further, the Potency in [1] is 19 µM (active); in experiment [9], 23.7 µM (active); in experiment [11] it was 26.6 µM (active); in [12] it was 29.8 µM (active).

In the case of `Clc1ccccc1-c1ccccc1Cl`, the Potency entry in [15], in experiment [16], in experiment [17], in experiment [20], in experiment [5] and in experiment [8] was “inactive” in each case. For the same compound, the Potency entry in [11], in experiment [12], in experiment [13] and in [14] was “inactive” throughout. Also, the result in experiment [18], in experiment [19] and in experiment [10] was inactive. The Potency in experiment [6] is 35.2 µM (active).

For `CCOC(=O)C(O)(c1ccc(Cl)cc1)c1ccc(Cl)cc1`, the Potency result in experiment [15], in experiment [16], in [17], in experiment [20], in experiment [3] and in [5] was “inactive” throughout. Moreover, the Potency entry in [8] and in experiment [14] was “inactive” each time. Further, the result in [18], in [19] and in experiment [10] was inactive. The Potency in experiment [1] was 31.2 µM (active) and 43.6 µM (active); in experiment [2], 55 µM (active) and 54.5 µM (active); in experiment [4] it was 19.7 µM (active) and 34.7 µM (active); in [7], 22.1 µM (active) and 34.7 µM (active).

The values are drawn from PubChem BioAssay (Tox21).
